Test results taken from PubChem BioAssay (Tox21).
Inconclusive results are not listed. Calls of active or inactive are those of the source. The call rests on the fitted dose curve; in most records, active means well fitted curve in the direction sought with a large enough effect in the repeat runs; inconclusive means weak or mixed curves; inactive means no such curve, though single readings can be large; an effect the other way counts as inactive or inconclusive.

Experiments:
[1] = qHTS RealTime-Glo MT Cell Viability Assay in HepG2 cells - 40 hour (AID 1224870); further: nearly all actives have a fitted effect of over 50% in size
Summary of the method: (§1)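 HepG2 cells (600/well) mixed with RealTime-Glo MT reagent, settled 5 h at 37 C/5% CO2 before compound addition. Nonlytic NanoLuc luminescence from viable-cell prosubstrate reduction read repeatedly during 40 h treatment at 37 C.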

[2] = A CellTox Green Cytotoxicity Assay to monitor cytotoxicity in HEK293 cells - 40 hour (AID 1224871); further: nearly all actives have a fitted effect of over 45% in size
Summary of the method: (§2)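 Cells (HEK293, 600/well) and dye reagent are dispensed together. After 5 h at 37 C, 23 nL compound is pinned in. Plates stay at 37 C for 40 h with fluorescence read at 0h, 8h, 16h, 24h, 32h and 40h.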

[3] = qHTS RealTime-Glo MT Cell Viability Assay in HepG2 cells - 8 hour (AID 1224873); further: nearly all actives have a fitted effect of over 55% in size
Summary of the method: as §1

[4] = A CellTox Green Cytotoxicity Assay to monitor cytotoxicity in HEK293 cells - 24 hour (AID 1224875); further: series mostly up to about 77 µM; nearly all actives have a fitted effect of over 45% in size
Summary of the method: as §2

[5] = A CellTox Green Cytotoxicity Assay to monitor cytotoxicity in HepG2 cells - 16 hour (AID 1224876); further: nearly all actives have a fitted effect of over 45% in size
Summary of the method: (§3)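 Cells and non-lytic dye reagent are dispensed together (600 HepG2 cells/well) and incubated 5 h before DMSO compound transfer. Kinetic fluorescence is then recorded in the same wells during 40 h at 37 C.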

[6] = qHTS RealTime-Glo MT Cell Viability Assay in HepG2 cells - 32 hour (AID 1224877); further: nearly all actives have a fitted effect of over 55% in size
Summary of the method: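 qHTS, HepG2, 600 cells/well, RealTime-Glo (NanoLuc + prosubstrate) added with cells; 5 h preincubation; DMSO compound addition; 37 C; luminescence at 0/8/16/24/32/40 h.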

[7] = A CellTox Green Cytotoxicity Assay to monitor cytotoxicity in HepG2 cells - 24 hour (AID 1224878); further: nearly all actives have a fitted effect of over 45% in size
Summary of the method: as §3

[8] = A CellTox Green Cytotoxicity Assay to monitor cytotoxicity in HepG2 cells - 40 hour (AID 1224879); further: nearly all actives have a fitted effect of over 40% in size
Summary of the method: as §3

[9] = qHTS RealTime-Glo MT Cell Viability Assay in HEK293 cells - 16 hour (AID 1224872); further: top concentration of the series differs between compounds; nearly all actives have a fitted effect of over 50% in size
Summary of the method: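 Assay medium contained NanoLuc luciferase plus cell-permeant prosubstrate, added with HEK293 cells at 600 cells/well. After 5 h at 37 C/5% CO2 compounds were added; plates stayed at 37 C for 40 h with serial luminescence reads.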

[10] = qHTS RealTime-Glo MT Cell Viability Assay in HEK293 cells - 40 hour (AID 1224874); settings: RealTime-Glo luminescence; max response: active compounds read low; further: nearly all actives have a fitted effect of over 50% in size
Summary of the method: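 Real-time viability in HEK293: signal arises when living cells convert a prosubstrate for NanoLuc in the medium, so luminescence tracks viable cell number. Compound (23 nL, DMSO) added 5 h post-seeding; kinetic reads at 0–40 h, 37 C.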
On the % scale 0 is the no-effect control and ±100 the full control effect.

O=Cc1ccc(Cl)c(Cl)c1
inactive: outcome [1] | Potency [2] | outcome [3] | outcome [4] | outcome [5] | outcome [6] | outcome [7] | Potency [8]

CC(C)C(=O)OCCc1ccccc1
inactive: outcome [1] | Potency [9] | outcome [3] | max response [10] -2.86% | outcome [4] | outcome [5] | outcome [6] | outcome [7] | Potency [8]

CC(=O)OC(C)OC(=O)C(C)c1ccc(-c2ccccc2)c(F)c1 (centres undefined)
inactive: outcome [1] | Potency [2] | Potency [9] | max response [10] 3.38% | outcome [4] | outcome [5] | outcome [7] | Potency [8]

CCCCCCCC/C=C\CCCCCCCC(=O)OCCCC
inactive: activity change, negative = cytotoxic [1] 12.2% [at 15.8 µM] | cytotoxicity increase [2] -33.9% [at 15.8 µM] | viability change, negative = cytotoxic [3] -0.413% [at 15.8 µM] | cytotoxicity increase [5] -7.79% [at 15.8 µM] | cytotoxicity [7] -11.8% [at 15.8 µM] | cytotoxicity increase [8] -13.9% [at 15.8 µM]

NCCN1CCOCC1
inactive: outcome [1] | Potency [2] | Potency [9] | max response [10] 1.04% | outcome [4] | outcome [5] | outcome [7] | Potency [8]
